From the supplement of paper PMC11732987, “Enantioselective OTUD7B fragment discovery through chemoproteomics screening and high-throughput optimisation” (Communications Chemistry, 2025)

Key:
Assay in all cases: log2 ratio of Biotin-Ahx-Ub-VS probe labelling (fragment/DMSO); higher = less target engagement (more negative = stronger competition), active = hit call of the paper (q ≤ 0.05, log2 ratio ≤ -1)
Conditions in all cases: compound concentration: 200 uM; treatment time: 3 h
USP42 = biological target: T1, USP42 (UniProt Q9H9J4)
T1 sequence (whole entry): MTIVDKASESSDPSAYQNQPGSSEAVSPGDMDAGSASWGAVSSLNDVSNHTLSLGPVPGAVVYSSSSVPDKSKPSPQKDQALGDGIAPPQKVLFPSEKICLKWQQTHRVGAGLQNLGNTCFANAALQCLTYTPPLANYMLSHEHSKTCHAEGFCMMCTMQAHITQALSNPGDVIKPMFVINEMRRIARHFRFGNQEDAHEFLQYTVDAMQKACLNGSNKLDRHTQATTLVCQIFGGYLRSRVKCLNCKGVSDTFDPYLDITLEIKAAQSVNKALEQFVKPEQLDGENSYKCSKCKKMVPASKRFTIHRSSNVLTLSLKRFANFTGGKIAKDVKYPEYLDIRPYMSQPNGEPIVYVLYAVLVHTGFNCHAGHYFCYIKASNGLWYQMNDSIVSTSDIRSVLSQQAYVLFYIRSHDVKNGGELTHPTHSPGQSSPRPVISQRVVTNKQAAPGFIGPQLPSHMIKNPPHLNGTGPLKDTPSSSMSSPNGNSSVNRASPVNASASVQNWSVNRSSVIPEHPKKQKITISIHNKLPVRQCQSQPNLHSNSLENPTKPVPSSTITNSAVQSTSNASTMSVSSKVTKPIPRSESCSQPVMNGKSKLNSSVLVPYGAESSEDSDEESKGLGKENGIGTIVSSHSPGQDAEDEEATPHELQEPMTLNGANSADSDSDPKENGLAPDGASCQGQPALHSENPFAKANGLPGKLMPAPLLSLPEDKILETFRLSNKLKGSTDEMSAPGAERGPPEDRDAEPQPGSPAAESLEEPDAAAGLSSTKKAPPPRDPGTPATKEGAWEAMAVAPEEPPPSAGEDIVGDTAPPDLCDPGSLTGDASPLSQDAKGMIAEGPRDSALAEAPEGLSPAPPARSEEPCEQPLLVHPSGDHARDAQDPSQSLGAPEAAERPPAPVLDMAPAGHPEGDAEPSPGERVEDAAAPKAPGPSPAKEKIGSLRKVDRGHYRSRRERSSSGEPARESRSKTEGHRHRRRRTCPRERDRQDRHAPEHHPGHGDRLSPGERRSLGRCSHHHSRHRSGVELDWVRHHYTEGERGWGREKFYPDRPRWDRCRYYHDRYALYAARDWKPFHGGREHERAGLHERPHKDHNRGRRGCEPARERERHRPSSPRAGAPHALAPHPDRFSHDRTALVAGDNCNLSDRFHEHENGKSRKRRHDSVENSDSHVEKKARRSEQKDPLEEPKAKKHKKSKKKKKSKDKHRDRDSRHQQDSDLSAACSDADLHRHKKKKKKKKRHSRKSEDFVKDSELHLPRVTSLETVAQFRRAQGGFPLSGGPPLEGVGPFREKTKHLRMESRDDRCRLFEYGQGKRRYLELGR
In short: (§1)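 Using Biotin-Ahx-Ub-VS at 0.5 µM final for 1 h, DUBs were labelled in HEK293T lysate (495 µg per sample) that had first been treated in triplicate with fragment at 200 µM or vehicle for 3 h. NeutrAvidin enrichment, LysC and trypsin digestion and diaPASEF LC-MS/MS followed. Spectronaut label-free quantities were global-median-normalised. Values are average log2 fragment/vehicle ratios by unpaired t-test, using proteins with ≥2 unique peptides.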

USP46 = USP46 (UniProt P62068)
Chain of USP46 (P62068 whole entry): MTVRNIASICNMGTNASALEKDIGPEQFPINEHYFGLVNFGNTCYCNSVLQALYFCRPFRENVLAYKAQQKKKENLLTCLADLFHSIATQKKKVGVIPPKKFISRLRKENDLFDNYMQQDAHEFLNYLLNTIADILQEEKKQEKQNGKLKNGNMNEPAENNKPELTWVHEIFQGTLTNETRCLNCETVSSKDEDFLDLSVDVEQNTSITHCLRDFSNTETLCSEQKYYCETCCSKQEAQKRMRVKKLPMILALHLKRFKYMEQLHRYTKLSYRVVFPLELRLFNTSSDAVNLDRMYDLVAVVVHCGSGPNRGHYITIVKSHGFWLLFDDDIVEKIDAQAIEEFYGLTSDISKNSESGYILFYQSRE
In short: as §1

USP47 = biological target: T2, USP47 (UniProt Q96K76)
T2 sequence (whole entry): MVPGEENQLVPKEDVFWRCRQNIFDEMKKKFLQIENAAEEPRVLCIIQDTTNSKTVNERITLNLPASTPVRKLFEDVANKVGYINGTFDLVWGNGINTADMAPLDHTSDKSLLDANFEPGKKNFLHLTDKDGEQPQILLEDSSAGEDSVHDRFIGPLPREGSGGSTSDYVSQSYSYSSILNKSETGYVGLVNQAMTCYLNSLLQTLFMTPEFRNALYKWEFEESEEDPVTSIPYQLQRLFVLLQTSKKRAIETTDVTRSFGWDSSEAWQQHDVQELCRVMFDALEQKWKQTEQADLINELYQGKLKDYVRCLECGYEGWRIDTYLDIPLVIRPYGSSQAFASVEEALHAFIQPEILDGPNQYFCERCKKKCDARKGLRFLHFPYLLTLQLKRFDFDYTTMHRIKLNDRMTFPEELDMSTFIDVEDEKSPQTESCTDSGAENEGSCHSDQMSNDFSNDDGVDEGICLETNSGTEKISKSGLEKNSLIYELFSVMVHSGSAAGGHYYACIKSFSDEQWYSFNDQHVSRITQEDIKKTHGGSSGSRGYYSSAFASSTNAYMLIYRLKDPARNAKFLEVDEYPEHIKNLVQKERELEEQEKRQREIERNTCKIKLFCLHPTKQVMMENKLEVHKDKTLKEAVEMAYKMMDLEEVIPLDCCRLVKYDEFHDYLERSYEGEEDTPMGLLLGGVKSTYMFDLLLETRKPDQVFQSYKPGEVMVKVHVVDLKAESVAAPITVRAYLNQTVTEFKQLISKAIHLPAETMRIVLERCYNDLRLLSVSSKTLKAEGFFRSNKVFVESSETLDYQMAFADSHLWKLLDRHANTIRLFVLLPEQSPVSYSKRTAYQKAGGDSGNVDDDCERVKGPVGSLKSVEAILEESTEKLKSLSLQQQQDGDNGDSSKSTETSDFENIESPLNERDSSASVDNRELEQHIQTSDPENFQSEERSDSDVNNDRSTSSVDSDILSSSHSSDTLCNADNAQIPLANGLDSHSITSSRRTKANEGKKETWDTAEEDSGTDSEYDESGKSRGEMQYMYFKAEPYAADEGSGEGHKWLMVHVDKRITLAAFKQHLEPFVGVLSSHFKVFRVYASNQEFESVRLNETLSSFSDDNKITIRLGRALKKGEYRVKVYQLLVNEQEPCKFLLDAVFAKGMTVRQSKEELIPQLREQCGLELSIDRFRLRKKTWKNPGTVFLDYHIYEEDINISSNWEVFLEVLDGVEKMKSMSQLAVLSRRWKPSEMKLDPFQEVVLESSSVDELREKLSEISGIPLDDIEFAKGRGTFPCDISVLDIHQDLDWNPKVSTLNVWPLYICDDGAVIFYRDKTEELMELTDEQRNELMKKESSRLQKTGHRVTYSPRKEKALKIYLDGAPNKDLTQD
In short: as §1

USP48 = biological target: T3, USP48 (UniProt Q86UV5)
T3 sequence (whole entry): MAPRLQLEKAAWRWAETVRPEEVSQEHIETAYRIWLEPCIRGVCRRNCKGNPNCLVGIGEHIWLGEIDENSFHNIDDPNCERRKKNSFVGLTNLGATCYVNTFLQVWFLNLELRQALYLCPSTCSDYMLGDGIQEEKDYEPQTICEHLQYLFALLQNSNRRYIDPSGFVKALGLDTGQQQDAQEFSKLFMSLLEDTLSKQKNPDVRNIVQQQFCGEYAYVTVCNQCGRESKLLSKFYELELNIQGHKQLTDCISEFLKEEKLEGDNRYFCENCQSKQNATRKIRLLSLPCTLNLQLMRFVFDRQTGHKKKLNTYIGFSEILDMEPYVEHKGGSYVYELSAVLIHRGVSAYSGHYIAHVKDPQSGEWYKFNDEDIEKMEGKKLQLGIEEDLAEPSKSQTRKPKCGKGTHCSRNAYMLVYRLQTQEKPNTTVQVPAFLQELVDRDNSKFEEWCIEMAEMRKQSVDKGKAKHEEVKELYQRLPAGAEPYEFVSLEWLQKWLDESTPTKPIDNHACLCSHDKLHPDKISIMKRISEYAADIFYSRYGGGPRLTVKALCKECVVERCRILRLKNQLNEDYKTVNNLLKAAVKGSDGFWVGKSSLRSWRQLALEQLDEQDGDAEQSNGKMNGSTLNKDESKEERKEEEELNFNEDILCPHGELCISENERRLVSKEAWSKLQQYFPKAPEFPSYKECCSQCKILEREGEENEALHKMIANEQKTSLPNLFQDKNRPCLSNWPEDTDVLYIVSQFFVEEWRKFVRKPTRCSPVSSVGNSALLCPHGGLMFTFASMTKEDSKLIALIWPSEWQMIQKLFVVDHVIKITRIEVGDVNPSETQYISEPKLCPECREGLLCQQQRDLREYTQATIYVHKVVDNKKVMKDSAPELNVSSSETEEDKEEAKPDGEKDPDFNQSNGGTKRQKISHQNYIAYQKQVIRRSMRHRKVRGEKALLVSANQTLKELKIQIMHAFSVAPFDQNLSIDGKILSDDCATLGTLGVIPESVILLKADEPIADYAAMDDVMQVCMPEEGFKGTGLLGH
In short: as §1

USP5 = biological target: T4, USP5 (UniProt P45974)
T4 sequence (whole entry): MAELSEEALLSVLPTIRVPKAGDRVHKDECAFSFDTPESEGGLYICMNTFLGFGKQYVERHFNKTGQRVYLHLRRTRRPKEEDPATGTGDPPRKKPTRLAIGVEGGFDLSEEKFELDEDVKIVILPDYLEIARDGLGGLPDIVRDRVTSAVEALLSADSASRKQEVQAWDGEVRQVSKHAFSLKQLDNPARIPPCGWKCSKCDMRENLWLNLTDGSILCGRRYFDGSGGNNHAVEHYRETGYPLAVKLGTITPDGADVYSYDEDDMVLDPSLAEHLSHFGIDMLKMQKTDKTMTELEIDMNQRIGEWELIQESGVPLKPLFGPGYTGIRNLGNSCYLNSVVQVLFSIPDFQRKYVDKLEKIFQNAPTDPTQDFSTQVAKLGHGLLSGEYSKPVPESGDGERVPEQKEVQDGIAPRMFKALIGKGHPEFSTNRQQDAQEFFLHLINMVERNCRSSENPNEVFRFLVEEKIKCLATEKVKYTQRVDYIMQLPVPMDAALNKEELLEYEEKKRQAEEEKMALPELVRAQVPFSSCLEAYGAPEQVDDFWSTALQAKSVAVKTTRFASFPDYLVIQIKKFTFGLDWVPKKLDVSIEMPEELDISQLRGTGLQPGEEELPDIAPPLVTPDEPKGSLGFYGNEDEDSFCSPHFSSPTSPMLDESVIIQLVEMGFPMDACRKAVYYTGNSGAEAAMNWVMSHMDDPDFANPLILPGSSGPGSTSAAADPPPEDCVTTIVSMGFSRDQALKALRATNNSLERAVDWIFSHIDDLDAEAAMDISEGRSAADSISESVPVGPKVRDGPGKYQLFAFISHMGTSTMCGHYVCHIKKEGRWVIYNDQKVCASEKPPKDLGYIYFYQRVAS
In short: as §1

USP54 = USP54 (UniProt Q70EL1)
Chain of USP54 (Q70EL1 whole entry): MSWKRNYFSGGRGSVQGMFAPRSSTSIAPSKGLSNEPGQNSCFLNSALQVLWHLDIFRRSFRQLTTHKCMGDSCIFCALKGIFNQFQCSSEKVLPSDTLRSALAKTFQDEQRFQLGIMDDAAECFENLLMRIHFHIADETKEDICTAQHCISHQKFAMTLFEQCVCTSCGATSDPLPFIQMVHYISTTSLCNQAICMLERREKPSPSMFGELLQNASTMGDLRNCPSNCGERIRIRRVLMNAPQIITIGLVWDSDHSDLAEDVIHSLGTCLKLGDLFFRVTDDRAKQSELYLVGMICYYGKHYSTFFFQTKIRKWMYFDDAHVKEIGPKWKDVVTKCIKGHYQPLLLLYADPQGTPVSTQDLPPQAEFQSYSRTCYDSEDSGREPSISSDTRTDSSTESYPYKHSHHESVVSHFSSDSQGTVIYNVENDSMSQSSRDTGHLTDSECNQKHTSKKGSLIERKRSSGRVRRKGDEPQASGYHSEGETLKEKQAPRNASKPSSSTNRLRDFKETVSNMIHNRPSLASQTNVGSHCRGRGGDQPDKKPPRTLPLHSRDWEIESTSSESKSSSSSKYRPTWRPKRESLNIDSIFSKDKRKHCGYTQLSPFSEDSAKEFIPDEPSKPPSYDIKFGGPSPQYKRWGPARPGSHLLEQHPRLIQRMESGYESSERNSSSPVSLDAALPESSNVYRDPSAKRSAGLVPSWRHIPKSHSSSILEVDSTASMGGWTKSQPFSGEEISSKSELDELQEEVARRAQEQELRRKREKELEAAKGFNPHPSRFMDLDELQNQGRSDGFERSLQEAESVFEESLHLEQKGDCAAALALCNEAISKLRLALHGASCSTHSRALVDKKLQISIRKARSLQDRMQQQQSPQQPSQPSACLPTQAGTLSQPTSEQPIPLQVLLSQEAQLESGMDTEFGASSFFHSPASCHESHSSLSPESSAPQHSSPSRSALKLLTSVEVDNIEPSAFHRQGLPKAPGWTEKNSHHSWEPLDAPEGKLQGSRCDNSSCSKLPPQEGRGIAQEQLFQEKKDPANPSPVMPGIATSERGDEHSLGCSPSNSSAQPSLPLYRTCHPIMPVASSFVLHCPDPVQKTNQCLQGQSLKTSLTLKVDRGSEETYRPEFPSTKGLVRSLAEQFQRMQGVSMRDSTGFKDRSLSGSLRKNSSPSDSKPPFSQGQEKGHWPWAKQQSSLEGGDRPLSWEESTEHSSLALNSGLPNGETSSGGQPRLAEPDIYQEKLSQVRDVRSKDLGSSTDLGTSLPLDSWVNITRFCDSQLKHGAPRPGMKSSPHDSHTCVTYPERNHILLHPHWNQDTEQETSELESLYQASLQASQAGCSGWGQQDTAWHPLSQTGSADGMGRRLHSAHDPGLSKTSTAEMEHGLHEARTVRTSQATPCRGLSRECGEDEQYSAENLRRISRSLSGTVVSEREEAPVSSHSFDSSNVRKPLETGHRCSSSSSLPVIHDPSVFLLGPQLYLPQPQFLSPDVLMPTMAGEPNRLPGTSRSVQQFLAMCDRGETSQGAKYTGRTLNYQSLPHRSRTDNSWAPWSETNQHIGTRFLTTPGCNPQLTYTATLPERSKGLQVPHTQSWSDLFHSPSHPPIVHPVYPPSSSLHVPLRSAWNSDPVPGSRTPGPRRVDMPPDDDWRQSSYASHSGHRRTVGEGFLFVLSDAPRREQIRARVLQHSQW
In short: as §1

USP7 = USP7 (UniProt Q93009)
Chain of USP7 (Q93009 whole entry, looked up): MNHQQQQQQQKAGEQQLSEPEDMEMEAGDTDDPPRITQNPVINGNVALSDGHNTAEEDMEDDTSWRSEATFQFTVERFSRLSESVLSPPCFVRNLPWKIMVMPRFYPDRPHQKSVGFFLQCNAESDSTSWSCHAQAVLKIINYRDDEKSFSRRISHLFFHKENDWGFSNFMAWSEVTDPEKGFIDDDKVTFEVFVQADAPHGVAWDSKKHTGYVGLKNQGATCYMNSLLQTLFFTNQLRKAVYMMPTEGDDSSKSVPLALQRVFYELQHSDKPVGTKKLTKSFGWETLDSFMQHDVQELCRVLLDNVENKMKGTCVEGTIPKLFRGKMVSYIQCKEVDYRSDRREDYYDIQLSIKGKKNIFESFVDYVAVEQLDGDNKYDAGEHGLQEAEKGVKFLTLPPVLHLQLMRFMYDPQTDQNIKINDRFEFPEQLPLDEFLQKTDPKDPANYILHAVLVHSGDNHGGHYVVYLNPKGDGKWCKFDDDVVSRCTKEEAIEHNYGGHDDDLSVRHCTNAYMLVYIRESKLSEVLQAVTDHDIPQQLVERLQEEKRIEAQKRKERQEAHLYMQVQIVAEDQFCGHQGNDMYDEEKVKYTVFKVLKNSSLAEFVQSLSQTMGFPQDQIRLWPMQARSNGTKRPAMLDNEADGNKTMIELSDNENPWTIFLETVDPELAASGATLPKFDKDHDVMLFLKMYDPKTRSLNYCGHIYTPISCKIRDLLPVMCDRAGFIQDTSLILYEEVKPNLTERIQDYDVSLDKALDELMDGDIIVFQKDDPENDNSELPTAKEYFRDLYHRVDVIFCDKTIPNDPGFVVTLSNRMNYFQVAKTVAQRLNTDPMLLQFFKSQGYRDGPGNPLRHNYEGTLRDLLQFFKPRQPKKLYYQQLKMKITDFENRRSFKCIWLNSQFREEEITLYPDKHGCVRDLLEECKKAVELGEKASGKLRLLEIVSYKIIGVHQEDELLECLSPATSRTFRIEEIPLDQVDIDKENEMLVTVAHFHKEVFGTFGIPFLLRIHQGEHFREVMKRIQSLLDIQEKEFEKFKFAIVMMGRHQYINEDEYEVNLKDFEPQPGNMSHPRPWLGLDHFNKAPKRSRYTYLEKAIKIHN
In short: as §1

USP8 = biological target: T5, USP8 (UniProt P40818)
T5 sequence (whole entry): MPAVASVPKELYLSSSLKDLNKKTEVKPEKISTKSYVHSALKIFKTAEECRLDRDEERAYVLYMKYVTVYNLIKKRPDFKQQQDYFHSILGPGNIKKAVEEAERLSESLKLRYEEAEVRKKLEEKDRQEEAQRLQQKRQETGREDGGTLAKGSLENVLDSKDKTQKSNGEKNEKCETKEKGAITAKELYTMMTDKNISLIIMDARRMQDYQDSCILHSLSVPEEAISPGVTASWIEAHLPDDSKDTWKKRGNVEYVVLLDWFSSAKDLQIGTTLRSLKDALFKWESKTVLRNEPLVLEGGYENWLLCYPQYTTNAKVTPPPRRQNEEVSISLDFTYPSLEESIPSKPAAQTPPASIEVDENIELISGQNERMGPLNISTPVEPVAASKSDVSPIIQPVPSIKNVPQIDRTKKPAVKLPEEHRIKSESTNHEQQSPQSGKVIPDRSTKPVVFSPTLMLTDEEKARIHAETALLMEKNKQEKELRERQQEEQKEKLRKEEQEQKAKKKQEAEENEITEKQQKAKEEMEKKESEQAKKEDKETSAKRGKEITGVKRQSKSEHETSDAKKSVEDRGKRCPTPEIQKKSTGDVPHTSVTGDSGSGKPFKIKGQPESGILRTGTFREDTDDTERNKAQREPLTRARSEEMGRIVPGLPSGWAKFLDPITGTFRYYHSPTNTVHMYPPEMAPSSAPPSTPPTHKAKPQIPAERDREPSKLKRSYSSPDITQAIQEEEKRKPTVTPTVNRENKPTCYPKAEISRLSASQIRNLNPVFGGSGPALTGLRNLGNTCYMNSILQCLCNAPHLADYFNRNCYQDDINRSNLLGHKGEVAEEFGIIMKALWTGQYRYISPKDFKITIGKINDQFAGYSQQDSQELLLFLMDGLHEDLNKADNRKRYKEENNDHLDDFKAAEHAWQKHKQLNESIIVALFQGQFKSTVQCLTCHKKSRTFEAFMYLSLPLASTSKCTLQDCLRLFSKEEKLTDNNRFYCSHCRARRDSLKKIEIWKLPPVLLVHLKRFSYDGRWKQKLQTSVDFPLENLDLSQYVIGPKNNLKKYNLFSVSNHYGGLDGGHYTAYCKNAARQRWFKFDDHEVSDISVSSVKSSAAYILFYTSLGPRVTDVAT
In short: as §1

Measured: log2 ratio of Biotin-Ahx-Ub-VS probe labelling

Cc1cc(Cl)ccc1NC(=O)CCl
inactive: USP42 -0.0727 | USP46 -0.0701 | USP47 -0.176 | USP48 -0.173 | USP5 -0.0552 | USP54 -0.075 | USP7 -0.304 | USP8 0.0468
